Ten compounds from PubChem BioAssay (NCATS) can be followed below.

Records with an inconclusive call do not appear. The source made the active and inactive calls. Unless noted, the call rests on the fitted dose curve; in most records, active means well fitted curve in the direction sought with a large enough effect; inconclusive means small, poorly fitted or top-dose-only effect, or another doubt; inactive means no such curve, though single readings can be large; an effect the other way counts as inactive or inconclusive.

Assay [1] concerns the target Glucocorticoid receptor (Homo sapiens) (UniProt P04150). Put plainly: GR-GFP Redistribution (AID 450;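 active means compounds whose dose series gives a full or clear partial fitted curve of increased nuclear translocation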; further: potency means the concentration at half of the fitted maximal effect). The settings on record: U2OS GR-GFP nuclear translocation, laser cytometry, 2 h.
Assay [2] shares this target. Put plainly: GR-EFC Redistribution (AID 451; calls by dose curve; further: potency means the concentration at half of the fitted maximal effect). The settings on record: CHO-K1 GR-EFC translocation, beta-gal luminescence, 2 h. In a few lines:
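Translocation of GR-ED fusion to nuclear EA restores b-gal, read by luminescence after 1 h room-temperature detection. Engineered CHO-K1 biosensor cells, 1,000/well, exposed 2 h at 37 C to titrations up to 46 uM final.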

In assay [3] the target is Mitogen-activated protein kinase 10 (Mus musculus) (UniProt Q61831). The assay can be described thus: JNK3 AlphaScreen Assay (AID 530; active means well fitted curve in either direction with a large enough effect, not every such curve was filed as active;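 further: kinase came from lysate of stimulated human HepG2 cells; signal reports phosphorylation of biotinylated GST-cJun 1-79 at Ser73 with 10 µM ATP; on the % scale 0 is the no-effect control and ±100 the full control effect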). The settings on record: JNK3 lysate, c-Jun phosphorylation; series mostly up to 57.1 µM. The method, boiled down:
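qHTS titrations with 15 min compound pre-incubation before adding ATP (10 uM final). Read-out: AlphaScreen of Ser73-phosphorylated biotin-GST-cJun using HepG2 lysate JNK3 activated by IL-1β and TNFα.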

Assay [4] has as its target DNA dC->dU-editing enzyme APOBEC-3G (Homo sapiens) (UniProt Q9HC16). The assay can be described thus: qHTS for inhibitors of Vif-A3G interactions: Validation (AID 588379). Further: 0% is about no effect. The following applies: Vif-A3G protein interaction assay; series mostly up to 46.1 µM. In a few lines: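 Yellow fluorescence (Ex 488, Em 500-530) of Vif-coexpressing HeLa A3G-eYFP cells, scanned by Acumen cytometer, reports blocked A3G degradation. Cells plated at 700/well overnight at 37 deg C before compound addition, then a further overnight compound incubation at 37 deg C.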
On the technique in general: Quantitative high-throughput screening tests each substance at several concentrations.

The subject of assay [5] is Zika virus NS2B-NS3 protease. Put plainly: Primary screen GU AMC qHTS for Zika virus inhibitors (AID 1347154).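 Further: 0% = no-inhibitor control and -100% = no-enzyme control; nearly all actives have a fitted effect of over 70% in size.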 The settings on record: Zika NS2B-NS3 unlinked protease, AMC fluorogenic substrate; series mostly up to 54.1 µM. In a few lines: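 Fluorogenic AMC-substrate cleavage by noncovalent NS2B-NS3 protease complex (25 nM, pH 8.0 Tris buffer with Tween 20) followed for 15 minutes at room temperature (~20% conversion). Percent inhibition from ex340/em450 signal change, fitted by 4-parameter Hill equation.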

Assay [6] relates to Zika virus NS2B-NS3 protease (linked construct). The assay can be described thus: Primary screen NINDS Rhodamine qHTS for Zika virus inhibitors (AID 1347160). Further: nearly all actives have a fitted effect of over 55% in size. Further: potency means the concentration at half of the fitted maximal effect. The settings on record: purified NS2B-NS3 protease, Rhodamine110 substrate fluorescence; series mostly up to 57.1 µM. The method, boiled down:
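Aprotinin served as in-plate control. Conditions: 25 nM linked NS2B-NS3, pH 8.0 Tris buffer, titrated compounds, 15 min preincubation and 15 min reaction with 1.5 microM Rhod110 substrate at room temperature.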

A short description of assay [7]: OV-KATE Cancer Cell Toxicity qHTS against the NCATS CANVASS Library (AID 1347345). Further: on the % scale 0 is the no-effect control and ±100 the full control effect. The following applies: OV-KATE cells viability, CellTiter-Glo luminescence, 72 h; series mostly up to 38.3 µM. The method, boiled down:
(§1)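 Viability was assessed by adding CellTiter-Glo reagent to treated cultures and reading luminescence after 15min at room temperature. Treatment lasted 72 h at 37 degrees C/5% CO2, using an 11-point series on 1000 cells/well.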

Assay [8] in a line: HPAF-II Cancer Cell Toxicity qHTS against the NCATS CANVASS Library (AID 1347346). Further: on the % scale 0 is the no-effect control and ±100 the full control effect; nearly all actives have a fitted effect of over 55% in size. The settings on record: HPAF-II viability, CellTiter-Glo ATP luminescence, 72 h; series mostly up to 38.3 µM. The method, boiled down: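 First, HPAF-II cells are plated (1000 cells/well) and held 4 h at 37 degrees C. Next, compounds are pin-transferred as an 11-point series. After 72 h, CellTiter-Glo is added and luminescence measured.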

Assay [9] can be described thus: OV-SAHO Cancer Cell Toxicity qHTS against the NCATS CANVASS Library (AID 1347348). Further: on the % scale 0 is the no-effect control and ±100 the full control effect; nearly all actives have a fitted effect of over 55% in size. The following applies: OV-SAHO viability, CellTiter-Glo luminescence, 72 h; series mostly up to 38.3 µM. In a few lines: as §1
Assay [10] can be described thus: HEK293 24hr Apoptosis Induction qHTS against the NCATS CANVASS Library (AID 1347359). Further: 0% is about no effect. The settings on record: HEK293 caspase-3/7 activation, Caspase-Glo luminescence; series mostly up to 46.1 µM. In a few lines: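 Caspase-3/7 activation measured as luminescence from the DEVD-based Caspase-Glo reagent, 15 min at room temperature, following 24-hour compound treatment of HEK293 cells.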

A short description of assay [11]: HEK293 12hr Apoptosis Induction qHTS against the NCATS CANVASS Library (AID 1347361). Further: 0% is about no effect. The following applies: HEK293 caspase-3/7 Caspase-Glo luminescence; series mostly up to 46.1 µM. The method, boiled down:
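Read-out: Caspase-Glo 3/7 luminescence (DEVD substrate), 15 min RT. Preceded by 12 h compound exposure of HEK293, 500 cells/well, 11-pt qHTS titration; doxorubicin titration as control.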

Assay [12] concerns NAD(P)H diaphorase (Clostridium kluyveri). Put plainly: Diaphorse counterscreen qHTS: Assay Interference Panel against the NCATS CANVASS Library (AID 1347362). Further: 0% is about no effect. The following applies: Diaphorase enzyme, resazurin to resorufin fluorescence; series mostly up to 57.5 µM. The method, boiled down: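 Counterscreen for coupling-enzyme interference: resorufin fluorescence from resazurin/NADH turnover, read after 5 min at room temperature. Compounds were tested over an 11-point series after 15 min dark preincubation with diaphorase in PBS-Tween.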
For orientation: The purpose of a counterscreen is to sort out artefacts and off-target activity.

Assay [13] concerns the target Luciferin 4-monooxygenase (Photinus pyralis) (UniProt P08659). The assay can be described thus: Firefly luciferase counterscreen qHTS: Assay Interference Panel against the NCATS CANVASS Library (AID 1347363). Further: 0% is about no effect. The following applies: purified firefly luciferase, luminescence inhibition, 5 min; series mostly up to 57.5 µM. The method, boiled down: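 Luminescence inhibition readout: compounds (11-point qHTS) sat 15 min at room temperature with substrate mix (0.013 mM luciferin and ATP), then firefly luciferase was added and signal read 5 min later.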

Assay [14] addresses Nuclear receptor subfamily 1 group I member 3 (Homo sapiens) (UniProt Q14994). Put plainly: qHTS for Constitutive Androstane Receptor (CAR) Agonist screened against the NCATS CANVASS Library (AID 1347373).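 Further: every well also contained 1.5 µM PK11195 alongside the test compound; 0% is about no effect.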 The settings on record: HepG2-hCAR-CYP2B6 luciferase reporter, ONE-Glo luminescence; series mostly up to 46.1 µM. In a few lines:
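Cells were plated and allowed to attach for 4hr, then dosed with compound in an 11-point series alongside 1.5uM PK11195. After 24hr at 37C, viability was measured fluorometrically and CAR-driven CYP2B6 reporter luminescence was recorded.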

Assay [15] in a line: 10-beta competent E. coli microbial cell viability qHTS against the NCATS CANVASS Library (AID 1347376). Further: 0% is about no effect. The settings on record: E. coli 10-beta viability, BacTiter-Glo ATP luminescence, overnight; series mostly up to 46.1 µM. The method, boiled down: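 Bacterial suspension diluted to 0.2 OD was dosed with compounds, 11-point series, then held overnight at 37C. BacTiter-Glo reagent was added, and after 20 min at room temperature ATP-dependent luminescence was measured.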

The nature of assay [16]: qHTS for H2AX Agonists against the NCATS CANVASS Library (AID 1347378). Further: 0% is about no effect. The following applies: CHO-K1 H2AX phosphorylation, HTRF TR-FRET, 3 h; series mostly up to 76.9 µM. The method, boiled down:
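CHO-K1 cells were plated overnight at 37C, then exposed to compounds (concentration series, 0.76% DMSO final) for 3 hr at 37C. Lysates received Eu-cryptate anti-pH2AX (S139) and d2 anti-H2AX antibodies; after 24 hr at room temperature, TR-FRET 665/620 nm ratio was read.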

Assay [17] is described as follows: Inflammasome Signaling qHTS Counterscreen: IL-1-beta AlphaLISA counterscreen against the NCATS CANVASS Library (AID 1347381).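 Further: cell-free check with purified IL-1β in medium and no THP-1 cells; 0% is about no effect.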 The following applies: Purified IL-1beta AlphaLISA signal interference counterscreen; series mostly up to 57.5 µM. In a few lines: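 Purified IL-1-beta (4 pg/well) + compound, 11-pt conc. series; acceptor beads 6 ug/mL + biotin-Ab 0.6 nM final, 1 h RT; SA-donor 24 ug/ml final, 30 min dark RT; read ex 680/em 615.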

Assay [18] in a line: qHTS Assay for Lipid Storage Modulators (AID 1519; calls by dose curve; on activity change, negative = inhibition: on the % scale 0 is the no-effect control and ±100 the full control effect). The settings on record: Drosophila S3 cells, BODIPY lipid droplet/cell ratio, laser cytometry, cells loaded with oleic acid; for activity change, negative = inhibition: at 57.5 µM (top of the series). In a few lines:
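Cells seeded at 5,000 per well were treated with compounds over a concentration series and loaded with oleic acid (400 uM, as added). Lipid droplet fluorescence (488 nm excitation, 500-530 nm channel) was read by laser-scanning cytometry and normalized to 20 uM Triacsin C.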

For assay [19], the target named is 3',5'-cyclic-AMP phosphodiesterase 4B (Homo sapiens) (UniProt Q07343). Put plainly: qHTS Assay for Inhibitors of PDE-IV (AID 607; active means well fitted activation curve with a large enough effect in the main read-out, with a control signal flat, not every such curve was filed as active; further: % of control where 0% means no effect). The settings on record: HEK293 ACTOne CNG channel cells, membrane potential fluorescence; series mostly up to 22.9 µM. In a few lines:
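ACTOne HEK293 cells carry a modified cAMP-gated CNG channel and express endogenous PDE4; plated 1000 cells/well, compounds up to 22.9 uM final. Membrane-potential dye fluorescence (ex 535/em 590) was read; parental cells received 10 uM forskolin + 100 uM RO 20-1724.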

Assay [20] is described as follows: Primary qHTS for small molecule stabilizers of the endoplasmic reticulum resident proteome: Secreted ER Calcium Modulated Protein (SERCaMP) assay (AID 1508630). Further: on the % scale 0 is the no-effect control and ±100 the full control effect. The settings on record: SH-SY5Y GLuc-SERCaMP (Gaussia luciferase released on ER calcium loss) secretion, thapsigargin, luminescence; series mostly up to 38.4 µM. In a few lines:
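The SH-SY5Y reporter protocol was run at 3 concentrations up to 38.3 uM (primary) or 11 concentrations (follow-up): 16 h compound, 100 nM thapsigargin for 4 h, then extracellular luciferase luminescence.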

[21] abbreviates: measured here: cell count channel max response.
[22] abbreviates: measured here: lipid channel max response.

Sequence of DNA dC->dU-editing enzyme APOBEC-3G (Homo sapiens) (Q9HC16 whole entry, looked up): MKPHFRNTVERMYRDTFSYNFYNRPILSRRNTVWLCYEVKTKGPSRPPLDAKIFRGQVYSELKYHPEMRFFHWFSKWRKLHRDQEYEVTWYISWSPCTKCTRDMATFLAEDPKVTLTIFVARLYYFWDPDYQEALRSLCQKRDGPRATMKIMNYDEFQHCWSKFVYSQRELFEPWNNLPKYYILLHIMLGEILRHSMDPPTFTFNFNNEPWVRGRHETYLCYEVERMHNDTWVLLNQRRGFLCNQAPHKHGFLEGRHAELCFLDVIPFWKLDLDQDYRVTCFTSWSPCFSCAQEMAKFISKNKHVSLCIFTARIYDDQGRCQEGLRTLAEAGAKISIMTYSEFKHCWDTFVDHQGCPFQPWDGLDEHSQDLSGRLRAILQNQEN
Sequence of Nuclear receptor subfamily 1 group I member 3 (Homo sapiens) (Q14994 whole entry, looked up): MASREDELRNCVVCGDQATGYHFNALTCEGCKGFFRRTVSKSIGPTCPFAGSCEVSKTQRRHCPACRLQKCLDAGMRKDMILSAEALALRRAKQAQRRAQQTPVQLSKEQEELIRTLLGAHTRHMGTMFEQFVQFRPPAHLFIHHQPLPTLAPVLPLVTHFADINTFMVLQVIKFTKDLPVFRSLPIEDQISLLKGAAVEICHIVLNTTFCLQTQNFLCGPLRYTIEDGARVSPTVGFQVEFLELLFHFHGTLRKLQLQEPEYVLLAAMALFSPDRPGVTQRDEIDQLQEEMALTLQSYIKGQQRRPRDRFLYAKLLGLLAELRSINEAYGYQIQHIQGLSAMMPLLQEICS
Sequence of Luciferin 4-monooxygenase (Photinus pyralis) (P08659 whole entry, looked up): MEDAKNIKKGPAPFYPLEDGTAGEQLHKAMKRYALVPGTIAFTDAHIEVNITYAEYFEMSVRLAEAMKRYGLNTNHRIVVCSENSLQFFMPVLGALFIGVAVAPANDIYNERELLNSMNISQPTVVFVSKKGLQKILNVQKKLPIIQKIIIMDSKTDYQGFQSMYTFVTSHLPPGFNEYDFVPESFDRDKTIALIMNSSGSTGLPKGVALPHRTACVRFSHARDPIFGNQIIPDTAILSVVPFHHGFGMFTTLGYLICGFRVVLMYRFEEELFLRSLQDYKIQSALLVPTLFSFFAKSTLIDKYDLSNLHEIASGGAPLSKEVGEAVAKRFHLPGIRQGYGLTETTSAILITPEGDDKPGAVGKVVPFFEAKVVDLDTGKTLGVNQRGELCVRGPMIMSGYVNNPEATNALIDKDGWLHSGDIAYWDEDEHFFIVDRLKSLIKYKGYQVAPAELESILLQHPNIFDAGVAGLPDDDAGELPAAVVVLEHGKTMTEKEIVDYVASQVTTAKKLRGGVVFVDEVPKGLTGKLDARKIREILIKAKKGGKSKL
Sequence of Glucocorticoid receptor (Homo sapiens) (P04150 whole entry, looked up): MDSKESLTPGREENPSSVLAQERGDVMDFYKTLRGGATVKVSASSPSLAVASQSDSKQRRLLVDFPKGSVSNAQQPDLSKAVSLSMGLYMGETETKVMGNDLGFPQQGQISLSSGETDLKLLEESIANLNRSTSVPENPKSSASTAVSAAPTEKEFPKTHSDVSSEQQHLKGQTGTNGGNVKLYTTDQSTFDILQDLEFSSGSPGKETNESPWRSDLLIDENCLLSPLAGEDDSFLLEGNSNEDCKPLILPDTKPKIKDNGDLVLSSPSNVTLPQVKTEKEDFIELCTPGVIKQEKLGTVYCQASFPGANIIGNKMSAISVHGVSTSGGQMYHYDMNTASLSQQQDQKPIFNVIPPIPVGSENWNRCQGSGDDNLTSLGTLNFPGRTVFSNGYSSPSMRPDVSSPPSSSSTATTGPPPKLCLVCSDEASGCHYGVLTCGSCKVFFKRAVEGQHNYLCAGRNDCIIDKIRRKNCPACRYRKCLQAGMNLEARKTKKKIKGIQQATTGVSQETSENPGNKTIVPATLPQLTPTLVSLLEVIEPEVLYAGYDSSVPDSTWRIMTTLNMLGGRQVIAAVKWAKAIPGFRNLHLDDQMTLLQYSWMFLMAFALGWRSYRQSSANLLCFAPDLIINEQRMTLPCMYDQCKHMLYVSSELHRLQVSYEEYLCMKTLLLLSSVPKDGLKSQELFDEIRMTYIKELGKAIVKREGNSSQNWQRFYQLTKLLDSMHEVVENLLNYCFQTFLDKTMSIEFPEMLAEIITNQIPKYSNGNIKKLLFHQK
Sequence of 3',5'-cyclic-AMP phosphodiesterase 4B (Homo sapiens) (Q07343 whole entry, looked up): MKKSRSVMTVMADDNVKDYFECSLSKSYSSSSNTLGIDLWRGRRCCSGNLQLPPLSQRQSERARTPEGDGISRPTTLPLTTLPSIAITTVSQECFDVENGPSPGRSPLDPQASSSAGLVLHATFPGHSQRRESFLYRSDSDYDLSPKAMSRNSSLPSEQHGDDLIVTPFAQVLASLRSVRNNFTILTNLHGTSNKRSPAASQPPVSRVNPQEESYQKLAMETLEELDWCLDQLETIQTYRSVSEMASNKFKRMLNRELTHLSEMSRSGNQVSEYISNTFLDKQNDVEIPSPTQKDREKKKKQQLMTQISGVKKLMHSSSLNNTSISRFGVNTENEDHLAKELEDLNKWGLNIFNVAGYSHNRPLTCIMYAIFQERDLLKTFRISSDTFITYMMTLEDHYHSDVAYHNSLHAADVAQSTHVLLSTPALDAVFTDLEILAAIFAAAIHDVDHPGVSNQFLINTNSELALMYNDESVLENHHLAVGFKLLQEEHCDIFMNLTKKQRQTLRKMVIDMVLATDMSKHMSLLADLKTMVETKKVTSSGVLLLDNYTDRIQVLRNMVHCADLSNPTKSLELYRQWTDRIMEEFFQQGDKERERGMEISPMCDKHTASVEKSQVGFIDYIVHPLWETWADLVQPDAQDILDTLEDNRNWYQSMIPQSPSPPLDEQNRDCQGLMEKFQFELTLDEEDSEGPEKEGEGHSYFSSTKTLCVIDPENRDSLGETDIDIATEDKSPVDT

Turning to `CC1(C)N(O)C(c2ccc(C(=O)O)cc2)=[N+]([O-])C1(C)C`, the Potency in [1] and in [2] was > 46 µM (inactive) in each case. Also, the result in assay [3] was inactive. The Potency entry in [4] and in [5] was “inactive” in each case.
Take `COc1ccc(C23Oc4cc(OC)cc(OC)c4[C@](O)([C@H](c4ccccc4)C2C(=O)NCCCCNC(=O)c2ccccc2)[C@@H]3O)cc1` (stereo partly specified): the Potency in assay [6] was 49.3 µM (active). For the same compound, the Potency result in assay [7], in assay [8], in assay [9], in assay [10], in assay [11] and in assay [16] was “inactive” throughout. Also, the result in assay [12], in assay [13], in assay [14], in assay [15] and in [17] was inactive.
In the case of `N[C@@H](Cn1ccc(=O)n(Cc2ccc(C(=O)O)cc2)c1=O)C(=O)O`, the Potency in assay [1] and in assay [2] was > 46 µM (inactive) each time. Further, in [3], the result was inactive. Besides, in assay [18], the activity change, negative = inhibition is 0.903% (inactive). Moreover, the max response in [18] (setting [21]) was -1.53%; in assay [18] (setting [22]), -1.3%. In addition, the Potency entry in assay [4] and in [5] was “inactive” in each case.
On to `CO[C@@H](/C=C/CC/C=C/C(=O)O)[C@@H](O)[C@H](C)/C=C(\C)[C@@H](O)[C@H](C)C(=O)CCCC1CC(=O)NC(=O)C1`, for which the Potency result in assay [6], in assay [7], in assay [8], in [9], in [10] and in [11] was “inactive” each time. Moreover, in assay [16], the Potency result is “inactive”. For the same compound, the compound was called inactive in assay [12], in assay [13], in assay [14], in assay [15] and in [17].
As to `CCNC(=O)[C@@H]1O[C@@H](n2cnc3c(N)ncnc32)[C@H](O)[C@H]1O`, the Potency in [1] and in assay [2] was > 46 µM (inactive) in each case. Also, the Potency result in assay [19], in assay [4] and in assay [5] was “inactive” each time. In assay [18], the activity change, negative = inhibition is 0.939% (inactive). Moreover, the values for the max response in assay [18] (setting [21]) and in assay [18] (setting [22]) were -12.5% and -10.6%, respectively.
In the case of `CN1[C@@H]2CC[C@H]1CC(OC(=O)N1Cc3ccccc3NC1=O)C2` (stereo partly specified), the Potency result in assay [5] and in assay [20] was “inactive” each time.
For `CCC[C@H]1CC[C@H]2[C@H](C)CCC[C@H]2N1`, the Potency entry in assay [6], in assay [7], in [8], in assay [9], in [10] and in assay [11] was “inactive” in each case. The Potency result in assay [16] is “inactive”. For the same compound, the compound was classed as inactive in [12], in assay [13], in assay [14], in assay [15] and in [17].
For the compound `CCCCC1(C2CCCC2)Cc2cc(OCCCC(=O)O)c(Cl)c(Cl)c2C1=O` (stereo unspecified), the Potency result in assay [5] and in assay [20] was “inactive” in each case.
Regarding `NC(=NCc1ccc(Cl)cc1)SCCCc1cnc[nH]1`, the Potency in assay [1] and in [2] was > 46 µM (inactive) in each case. Further, in [3], the compound was called inactive. The Potency result in assay [4] and in assay [5] was “inactive” throughout.
Take `Cc1c(C(=O)c2ccc3ccccc3c2)c2cccc3c2n1[C@H](CN1CCOCC1)CO3`: the Potency in assay [1] and in [2] was > 46 µM (inactive) in each case. The Potency entry in [19], in assay [4] and in assay [5] was “inactive” in each case.
